Screens (PubChem BioAssay)
An excerpt weighted towards active compounds, which were near 19% of everything screened.
CHX counter: counter-screen hit for Shiga toxin inhibitors, cycloheximide; AID 2314; cell reporter, cycloheximide protein synthesis inhibition counterscreen; 300,000 tested, 12% active; max response, %; in the data active = max response mostly above about 13%, no sharp cut-off; inactive = mostly below about 14%; also: read at 38.3 µM for the half of the compounds with a filed dose; 0% is about no effect
Marburg entry inh: inhibitors of Marburg virus binding or cell entry; 300,000 tested, 1.8% active; Potency, µM (doses to about 37.8 µM), for the others: at the highest dose activity change, negative = inhibition, hits mostly inhibitors; Marburg virus pseudotyped entry inhibition, cell reporter; AID 540276; calls by dose curve; tested in HEK293 cells; also: potency is read from the fitted curve at half-maximal effect; % is scaled to controls: 0 for no effect and ±100 for the full control effect
LASV entry inh: blocks Lassa virus binding to or entry into cells. AID 540256. Potency, µM (titrated, usually from 37.9 µM), for the others: at the top dose activity change, negative = inhibition, hits mostly inhibitors. 300,000 tested, 1.2% active. Lassa virus pseudotype entry inhibition, cell reporter; calls by dose curve; tested in HEK293 cells; also: potency is read from the fitted curve at half-maximal effect; % is scaled to controls: 0 for no effect and ±100 for the full control effect; nearly all actives have a fitted effect of over 50% in size
Shiga inhibitor: blocks Shiga toxin action in Vero cells; 290,000 tested, 9.2% active; Vero cells, Shiga toxin protein synthesis inhibition reporter; inhibition, % at 38.7 µM; in the data active = inhibition mostly above about 28%, no sharp cut-off; inactive = mostly below about 43%; also: 0% is about no effect
Pf growth 96h: inhibits malaria parasite growth, 96 h; P. falciparum luciferase reporter growth, 96 h; Potency, µM (titrated, usually from 28.7 µM), inactives show at the highest dose activity change, negative = inhibition, most hits filed as inhibitors; 320,000 tested, 6.9% active; also: potency is read from the fitted curve at half-maximal effect; % is scaled to controls: 0 for no effect and ±100 for the full control effect
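Erythrocytes infected with luciferase-expressing P. falciparum were dispensed at 2% hematocrit and 0.05% parasitemia (final), then incubated with compounds 96 hours at 37 C in 5% CO2. Luminescence after detection reagent addition reported growth.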
Pf growth 48h: P. falciparum growth inhibition at 48 hours (one generation); AID 504832; P. falciparum luciferase growth in erythrocytes, 48 h; Potency, µM (doses to about 28.7 µM), inactives show at the highest dose activity change, negative = inhibition, usual class: inhibitors; 310,000 tested, 5.9% active; also: potency is read from the fitted curve at half-maximal effect; % is scaled to controls: 0 for no effect and ±100 for the full control effect
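Luminescence readout; reporter = integrated firefly luciferase in P. falciparum. RBC culture at 2% hematocrit, 0.1% parasitemia final, 37 C/5% CO2; decreased signal taken as growth inhibition.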
* marks the source's active call; other numbers are inactive results; ? = inconclusive; · = no result given; [ ] = dose if it differs, or a comment. Unless noted, calls follow the shape of the dose curve; as a rule, active = well fitted inhibition curve with a large enough effect; inconclusive = small, poorly fitted or top-dose-only effect, or another doubt; inactive = no such curve, though single readings can be large or run the other way.

SMILES | CHX counter | Marburg entry inh | LASV entry inh | Shiga inhibitor | Pf growth 96h | Pf growth 48h
CN(Cc1cnn(C)c1)Cc1nc(-c2ccc(Cl)cc2)no1 | 16* | 14%[46.1 µM] | -11%[46.1 µM] | 41 | 9.3µM* | 48%
Cc1cccc(NC(=O)CS(=O)CC(=O)Nc2cnc3ccccc3c2)c1C (centres undefined) | 6 | ? | -8%[46.1 µM] | -18 | ? | 12%
C=C[C@H]1CN2CC[C@H]1C[C@@H]2[C@@H](O)c1ccnc2ccccc12 | · | · | · | · | 0.0041µM* | 0.033µM*
Cn1c(-c2ccccc2[N+](=O)[O-])[n+](C)c2ccccc21 | 1 | · | · | 8 | 4.1µM* | 10µM*
CC(C)C[C@H](N)C(=O)N1CCC(C(=O)N[C@H](C(=O)NC(C)c2ccccc2)C(C)C)CC1 (some centres undefined) | -2 | · | · | 6 | 58% | ?
O=c1c2c(nc3cc(-c4cccc(F)c4)[nH]n13)CCC2 | 51* | ? | ? | 95* | 1% | 150%
O=c1cnn(-c2ccccc2)c(-c2ccccc2)c1 | 23* | ? | -4% | 62* | -17% | 39%
CCOc1cccc(-c2c(C(=O)N/N=C/c3ccncc3)nnn2-c2nonc2N)c1 | -6 | ? | -5%[46.1 µM] | -7 | ? | 5%
COc1cc(C(=O)N/N=C/c2ccc3c(c2)c2ccccc2n3C)ccc1O | 11 | ? | -29% | 9 | 9.3µM* | 4.7µM*
CC(O)C1C=CC=CC(=O)OC2CC3OC4C5OC5(C)C(O)CC4(COC(=O)C(O)C(C)CCO1)C2(C)C31CO1 (centres undefined) | · | 0.13µM* | · | · | · | ·
O=C(O)c1cccc(N/N=C/c2cn(-c3ccccc3)nc2-c2cccs2)c1 | 52* | -15%[46.1 µM] | · | 150* | 66% | 204%
O=C(NCc1ccncc1)C1CCN(S(=O)(=O)c2cc(Cl)ccc2Cl)CC1 | -2 | -8%[46.1 µM] | -11%[46.1 µM] | -9 | 35% | -5%
O=C(CCl)N=c1sccn1Cc1cccc2ccccc12 | 18 | · | · | 16 | 1.5µM* | ?
CC1=NC(C)(C)Cc2ccccc21 | -2 | 17% | ? | -17 | -4% | -3%
CCC1=C[C@@H]2CN(C1)Cc1c([nH]c3ccccc13)[C@@](C(=O)OC)(c1cc3c(cc1OC)N(C)[C@@H]1[C@@](O)(C(=O)OC)[C@H](OC(C)=O)[C@]4(CC)C=CCN5CC[C@]31[C@@H]54)C2 | · | · | · | · | 0.85µM* | 0.48µM*
Cc1nc(-c2cccc(S(=O)(=O)N3CC(C)OC(C)C3)c2)cs1 (centres undefined) | -1 | -9% | -3% | 11 | ? | -9%
COc1ccc(NC(=O)CSc2nnc(C(C)C)n2N)cc1 | -3 | 25% | 6% | -9 | · | 13%
COCCN(C(=S)Nc1cc(C)cc(C)c1)C(C)c1cccnc1 (centres undefined) | 3 | -14% | 1% | 19 | -29% | 0%
O=C(NCc1ccc(F)cc1)c1cnc(Cl)c(Cl)c1 | 2 | 28%[46.1 µM] | 10% | 6 | 12% | 2%
CN(CC(=O)Nc1c(Cl)cccc1Cl)C(=O)CC1Sc2ccccc2NC1=O (centres undefined) | · | -8% | 2%[46.1 µM] | · | -14% | 9%
c1ccc(-c2nc(N3CCOCC3)sc2-c2ccccc2)cc1 | 8 | ? | ? | -1 | -13% | -15%
COc1ccc2nc3oc(C(=O)NC4CCN(Cc5ccccc5)CC4)cc3cc2c1 | 17 | 4% | 18% | 31* | 46% | ?
FC(F)Oc1ccc(NC(=S)NC23CC4CC(CC(C4)C2)C3)cc1 | 25* | -29%[46.1 µM] | 2.5µM* | 59* | 4.1µM* | 4.1µM*
CC(C)(C)c1cc(N2CCOCC2)n2ncc(-c3ccccc3)c2n1 | 8 | · | · | 12 | -20% | ·
CCOC(=O)C1CCN(C(=O)c2c(C)oc3c2C(=O)c2ccccc2C3=O)CC1 | 4 | -36% | ? | 15 | 0.29µM* | 0.41µM*
SMILES | CHX counter | Marburg entry inh | LASV entry inh | Shiga inhibitor | Pf growth 96h | Pf growth 48h
CCN1CCC[C@@H](OC(=O)C(c2ccccc2)c2ccccc2)C1 | · | · | · | · | -7%[12.8 µM] | -17%[12.8 µM]
COc1ccc(N=C2S/C(=C\c3ccc(C)s3)C(=O)N2CC(C)C)cc1 | 1 | -17% | 6% | -8 | ? | ?
C[Se]CCC(N)C(=O)O (centres undefined) | 1 | · | · | 14 | ? | 2%
Cc1ccc(C(=O)c2ccccc2C(=O)O)s1 | -5 | -12%[46.1 µM] | -9% | -17 | 82% | -4%
O=C(COC(=O)C1CC1)c1c[nH]c2ccccc12 | 57* | ? | ? | 76* | 5% | 36%
CCn1c2ccccc2c2cc(/C=N/NC(=O)c3ccccc3)ccc21 | 6 | 12µM* | ? | 15 | 8% | ?
CCOC(=O)C1=C(C)NC(C)=C(C(=O)OCC)C1c1ccc([N+](=O)[O-])s1 | 1 | ? | 0% | -2 | 13µM* | ?
COc1cccc(/C(O)=C2/C(=O)C(=O)N(CCN(C)C)C2c2ccccn2)c1 (centres undefined) | 11 | 11% | 2% | 41 | ? | 35%
CCc1ccc(CN2CCN(Cc3cc(Br)ccc3O)CC2)cc1 | -2 | ? | -5%[46.1 µM] | -8 | 1.2µM* | 0.23µM*
